Laboratory results as given in PubChem BioAssay AID1159580 (chemical genetic matrix, 2015).
Hit rate of the full screen: of about 5,500 compounds, about 2,000 (36%) were called active. Not shown: some 18% with an inconclusive outcome. No stated cut-off is given here; in the data, active means normalized growth mostly below about 0.91 (no sharp cut-off); inconclusive means no clear call, values can overlap the other calls; inactive means mostly above about 0.92. This is one part of the list.

Assay: chemical genetic growth profiling, strain panel (AID 1159580);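 further: tested at 20 µM; growth read once vehicle control cultures reached saturation at 30 °C; 1 = growth at the plate median or of vehicle wells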
Settings: S. cerevisiae deletion strains, growth OD

Measured: normalized growth

COc1ccc(Oc2ccc([N+](=O)[O-])cc2C(=O)O/N=C(/N)c2ccc(C(F)(F)F)cc2)cc1
inactive: locus YAR019C, strain CDC15, stronger effect = lower value 1 | locus YBL105C, strain PKC1, stronger effect = lower value 0.991 | locus YBR135W, strain CKS1, stronger effect = lower value 0.991 | locus YBR136W, strain MEC1, stronger effect = lower value 0.996 | locus YBR160W, strain CDC28, stronger effect = lower value 0.997 | locus YDL017W, strain CDC7, stronger effect = lower value 1 | locus YDL028C, strain MPS1, stronger effect = lower value 1 | locus YDL101C, strain DUN1, stronger effect = lower value 0.988 | locus YDL108W, strain KIN28, stronger effect = lower value 0.99 | locus YDL132W, strain cdc53, stronger effect = lower value 0.982 | locus YDL214C, strain PRR2, stronger effect = lower value 1.01 | locus YDR052C, strain DBF4, stronger effect = lower value 1 | locus YDR054C, strain cdc34, stronger effect = lower value 0.99 | locus YDR226W, strain ADK1, stronger effect = lower value 0.987 | locus YDR477W, strain SNF1, stronger effect = lower value 0.999 | locus YER123W, strain YCK3, stronger effect = lower value 0.983 | locus YER133W, strain GLC7, stronger effect = lower value 1 | locus YFL009W, strain cdc4, stronger effect = lower value 0.998 | locus YFL029C, strain CAK1, stronger effect = lower value 1 | locus YFR003C, strain YPI1, stronger effect = lower value 1.01 | locus YFR019W, strain FAB1, stronger effect = lower value 1 | locus YFR028C, strain CDC14, stronger effect = lower value 0.998 | locus YGR040W, strain KSS1, stronger effect = lower value 1 | locus YGR052W, strain FMP48, stronger effect = lower value 1.01 | locus YGR092W, strain DBF2, stronger effect = lower value 1.03 | locus YHR030C, strain SLT2, stronger effect = lower value 0.92 | locus YHR079C, strain IRE1, stronger effect = lower value 1 | locus YHR082C, strain KSP1, stronger effect = lower value 1.11 | locus YHR205W, strain SCH9, stronger effect = lower value 0.991 | locus YIL147C, strain SLN1, stronger effect = lower value 1 | locus YJL095W, strain BCK1, stronger effect = lower value 1 | locus YJL128C, strain PBS2, stronger effect = lower value 0.957 | locus YJL157C, strain FAR1, stronger effect = lower value 1.02 | locus YJR016C, strain ILV3, stronger effect = lower value 1 | locus YJR066W, strain TOR1 (second series), stronger effect = lower value 0.964 | locus YJR066W, strain TOR1, stronger effect = lower value 1.07 | locus YKL048C, strain ELM1, stronger effect = lower value 0.995 | locus YKL067W, strain YNK1, stronger effect = lower value 0.999 | locus YKL101W, strain HSL1, stronger effect = lower value 0.998 | locus YKL193C, strain SDS22, stronger effect = lower value 1 | locus YKL203C, strain TOR2, stronger effect = lower value 1.03 | locus YLR113W, strain HOG1, stronger effect = lower value 0.919 | locus YLR133W, strain CKI1, stronger effect = lower value 1.01 | locus YLR403W, strain SFP1, stronger effect = lower value 1.01 | locus YML070W, strain DAK1, stronger effect = lower value 1.01 | locus YMR001C, strain CDC5, stronger effect = lower value 1.01 | locus YMR205C, strain PFK2 (second series), stronger effect = lower value 0.989 | locus YMR277W, strain FCP1, stronger effect = lower value 1.01 | locus YNL006W, strain LST8, stronger effect = lower value 1 | locus YNL020C, strain ARK1, stronger effect = lower value 1.02 | locus YNL161W, strain CBK1, stronger effect = lower value 0.994 | locus YNL183C, strain NPR1, stronger effect = lower value 1.04 | locus YNL207W, strain RIO2, stronger effect = lower value 1 | locus YNL222W, strain SSU72, stronger effect = lower value 0.997 | locus YNL307C, strain MCK1 (second series), stronger effect = lower value 1 | locus YOL078W, strain AVO1, stronger effect = lower value 1 | locus YOL136C, strain PFK27, stronger effect = lower value 1.01 | locus YOR061W, strain CKA2, stronger effect = lower value 1.01 | locus YOR119C, strain RIO1, stronger effect = lower value 1.06 | locus YOR231W, strain MKK1, stronger effect = lower value 0.985 | locus YOR329C, strain SCD5, stronger effect = lower value 1 | locus YPL031C, strain PHO85, stronger effect = lower value 0.988 | locus YPL153C, strain RAD53, stronger effect = lower value 0.995 | locus YPL204W, strain HRR25, stronger effect = lower value 1.01 | locus YPL209C, strain IPL1, stronger effect = lower value 1 | locus YPL256C, strain CLN2, stronger effect = lower value 0.927 | locus YPR025C, strain CCL1, stronger effect = lower value 0.999 | locus YPR106W, strain ISR1, stronger effect = lower value 0.993 | locus YPR111W, strain DBF20, stronger effect = lower value 0.986 | strain NNK1, stronger effect = lower value 0.982 | strain TSCII, stronger effect = lower value 1

CNC(=O)c1cc2c(cn1)[nH]c1ccccc12
inactive: locus YAL040C, strain CLN3, stronger effect = lower value 1.01 | locus YCL061C, strain MRC1 (second series), stronger effect = lower value 1.01 | locus YDR150W, strain NUM1, stronger effect = lower value 1 | locus YDR363W, strain ESC2, stronger effect = lower value 1.01 | locus YER002W, strain NOP16, stronger effect = lower value 0.995 | locus YGR229C, strain SMI1, stronger effect = lower value 1.05 | locus YMR263W, strain SAP30, stronger effect = lower value 1 | locus YMR307W, strain GAS1, stronger effect = lower value 0.997 | locus YNL128W, strain TEP1, stronger effect = lower value 0.97 | locus YNL175C, strain NOP13, stronger effect = lower value 0.986 | locus YNL197C, strain WHI3, stronger effect = lower value 0.983 | locus YNL224C, strain SQS1, stronger effect = lower value 0.989 | locus YOR083W, strain WHI5 (second series), stronger effect = lower value 0.993 | locus YPL055C, strain LGE1, stronger effect = lower value 1.02
